Data as given in ChEMBL document CHEMBL1157539, “Thousands of chemical starting points for antimalarial lead identification” (Nature, 2010).
“And” between values parts separate entries of the source, which are not always exact repeats. Equal entries are not always repeated.

What was measured:
Assay type in all cases: functional
[1] = system: Plasmodium falciparum; test: GSK_TCMDC: Inhibition of Plasmodium falciparum 3D7 in whole red blood cells, using parasite LDH activity as an index of growth. Test compounds present at 2uM
[2] = system: Plasmodium falciparum; test: GSK_TCMDC: Inhibition of Plasmodium falciparum Dd2 in whole red blood cells, using parasite LDH activity as an index of growth. Test compounds present at 2uM
[3] = system: HepG2; test: GSK_TCMDC: Percent inhibition of human HepG2 cell line. Test compounds present at 10uM.

Structure (SMILES) | Inhibition [1] [%] | Inhibition [2] | Inhibition [3]
COc1ccc(CC(C)NCC(O)c2cccc(Cl)c2)cc1C (stereo not drawn) | 89 | 78% | 11%
COc1ccc2[nH]cc(C3CCN(Cc4ccc(NC(=O)c5ccc(-c6ccccc6)cc5)cc4)CC3)c2c1 | 100 | 72% | 24%
COc1ccc(CN2CCN(CCOC(c3ccc(F)cc3)c3ccc(F)cc3)CC2)c(O)c1 | 97 | 97% | 6%
Cc1cccc(C(=O)Nc2ccnc(N(C)C3CCN(Cc4cccc(O)c4)CC3)c2)c1.O=C(O)C(F)(F)F | 89 | 62% | 5%
CCN(Cc1ccccc1)CC(O)c1ccc(Cl)c(Cl)c1.Cl (stereo not drawn) | 96 | 71% | 2%
Cc1[nH]c2ccccc2c1C1=CCN(CC2CC2C(=O)c2ccccc2)CC1 (stereo not drawn) | 95 | 88% | 18%
CC(=O)N(Cc1cccc(-c2cccc(CNCc3ccc4c(c3)OCO4)c2)c1)C1CCN(Cc2ccccc2)CC1.O=C(O)C(F)(F)F | 95 | 21% | 16%
CC1(CCCCN2CC=C(c3c[nH]c4ccccc34)CC2)C(=O)Nc2ccccc21 (stereo not drawn) | 94 | 90% | 3%
Oc1ccc2[nH]cc(C3=CCN(CCc4ccccc4)CC3)c2c1 | 96 | 60% | 11%
CN1CCC(COC(=O)C(O)(c2ccccc2)c2ccccc2)C1 (stereo not drawn) [TRICLAZATE] | 98 | 4% | 0%
Cc1ccc(/C=C/C(=O)NC2CCC(CN3CCC(c4c[nH]c5ccccc45)CC3)CC2)cc1C (stereo not drawn) | 100 | 71% and 91% | 23% and 38%
